From PubChem BioAssay (NCI) come the findings set out here.

The panel holds about 83,000 compounds, 20% with a hit somewhere; the sample as a whole holds those more often.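 Method: cells in 96-well plates; compound added at one concentration; 48 h incubation; percent growth measured; values under 10 scored active.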 Values without a mark were called inactive. Active and inactive are the calls of the source.

Test in all cases: NCI-60 one-dose screen, 48 h (100 = growth as untreated, 0 = no growth, -100 = all killed)
Details in all cases: 10 µM

Assay [1] deals with NCI-H23 lung.
Assay [2] has as its system NCI-H226 lung.
In assay [3] the test system is NCI-H322M lung.
Assay [4] has as its system HOP-62 NSCLC.
Assay [5] has as its system NCI-H460 lung.
In assay [6] the test system is HOP-92 NSCLC.
In assay [7] the test system is NCI-H522 lung.
In assay [8] the test system is A549/ATCC NSCLC.
Assay [9] relates to 786-0 renal.
Assay [10] has as its system COLO 205 colon.

Take `Cc1nc2ccc(-n3c(-c4ccc(Cl)cc4)nc4ccccc4c3=O)cc2n1Cc1ccccc1`: the growth in [1] is 87.8%; in [2] it was 87.8%; in assay [3], 96.5%; in assay [4], 81.9%; in assay [5] it was 102%; in assay [6], 80.3%. In addition, the growth in [7] is 74.2%; in assay [8], 79.6%; in [9], 105%; in [10] it was 93.8%.
Take `CS(=O)(=O)Nc1ccc(OCc2nnc(-c3ccc(Cl)cc3)o2)c(F)c1`: the growth was 93.6% in assay [1]; 86.2% in assay [2]; 109% in assay [3]; 87.2% in assay [4]; 98.9% in assay [5]; 88.3% in [6]. For the same molecule, the growth in assay [7] was 94.8%; in assay [8], 90.2%; in [9], 89.4%; in assay [10], 110%.
For `Cn1c(N)c(N=Cc2ccccc2)c(=O)n(C)c1=O`, the growth in [1] was 103%; in assay [2], 108%; in assay [3], 114%; in [4], 96.3%; in assay [5], 114%; in [6] it was 102%. The growth was 101% in [7], 105% in [8], 103% in [9] and 106% in assay [10].
For the molecule `COC(=O)[C@]12CC[C@@H](C)[C@H](C)[C@@H]1C1=CC[C@@H]3[C@@]4(C)C/C(=N\O)[C@H](O)[C@@]5(C)COC(=C45)C[C@@]3(C)[C@]1(C)CC2`, the growth in assay [1] was -75.7% (active); in [2], -76.7% (active); in [3] it was -77.2% (active); in assay [4] it was -96.7% (active); in assay [5] it was -76.5% (active); in assay [6], -79% (active). The growth is -84.7% (active) in assay [7], -90.6% (active) in assay [8], -81% (active) in [9] and -91.9% (active) in assay [10].
For the molecule `O=C(COc1ccc(Cl)cc1Cl)Oc1coc(CSc2nc3ccccc3s2)cc1=O`, the growth in [1] was 94.5%; in assay [2] it was 93.8%; in [3], 114%; in assay [4] it was 107%; in [5] it was 101%; in [6], 110%. Besides, the growth is 74.8% in assay [7], 27.8% in [8], 113% in assay [9] and 114% in assay [10].
As to `Fc1cc(-c2ncc(-c3cc(F)c(F)c(F)c3)c(NC3CCCCCC3)n2)cc(F)c1F`, the growth was 102% in assay [1]; 95.9% in assay [2]; 102% in assay [3]; 122% in assay [4]; 102% in assay [5]; 88.8% in assay [6]. Besides, the growth was 120% in [7], 85.6% in assay [8], 98.3% in assay [9] and 115% in [10].
As to `Cn1c([N+](=O)[O-])cnc1C=C1C(=O)c2ccccc2C1=O`, the growth in assay [1] was 53.7%; in [2] it was 81.7%; in assay [3], 72.7%; in assay [4], 74.7%; in assay [5] it was 68.9%; in [6], 20.4%. For the same molecule, the growth was 3.27% (active) in assay [7], 65.6% in assay [8], 41.1% in assay [9] and 42.3% in assay [10].
Consider `Cc1ccc(NC(=O)/C=N/O)cc1C`, for which the growth in [1] is 94.6%; in [2], 53.2%; in assay [3] it was 102%; in assay [4], 92.7%; in assay [5], 103%; in [6] it was 82.3%. The growth was 93% in assay [7], 94% in assay [8], 101% in assay [9] and 105% in assay [10].
`Cc1nc2cc(-n3c(-c4ccc(F)cc4)nc4ccccc4c3=O)ccc2n1Cc1ccccc1`: the growth in assay [1] is 42.1%; in assay [2] it was 3.55% (active); in [3], 38.2%; in [4], 45.1%; in [5] it was -38.9% (active); in [6], -15.6% (active). In addition, the growth in [7] was 44.5%; in [8] it was -25.4% (active); in assay [9] it was 7.98% (active); in assay [10], 4.23% (active).
Turning to `C/C=C\COc1cc(C)c(Cl)cc1Cl`, the growth in [1] is 111%; in assay [2], 87.5%; in assay [3] it was 104%; in [4], 109%; in assay [5], 103%; in [6] it was 85.5%. Besides, the growth is 119% in [7], 91.8% in [8], 108% in [9] and 107% in [10].
Turning to `COc1cccc2c1C(=O)c1c(O)c3c(c(O)c1C2=O)C[C@@](O)(C(=O)COC(=O)c1ccccc1)C[C@@H]3OC1CC(N)C(O)C(C)O1` (stereo not given in full), the growth in assay [1] is -65.6% (active); in assay [2], -71.9% (active); in [3], -95.7% (active); in [4] it was -96.8% (active); in assay [5] it was -80.9% (active); in [6], -77.9% (active). The growth in [7] was -85.8% (active); in assay [8], -85.1% (active); in assay [9], -83.9% (active); in assay [10], -90.9% (active).
Turning to `COc1cc(CSc2nc3ccc(Cl)cc3c(=O)n2-c2ccccc2)cc(OC)c1OC`, the growth in assay [1] is 79%; in [2], 89.2%; in [3], 85.7%; in assay [4] it was 72%; in [5] it was 96.6%; in assay [6], 89%. In addition, the growth in assay [7] was 38.5%; in assay [8], 73.9%; in assay [9], 89.3%; in [10], 84.5%.
In the case of `O=C(OCc1ncc(-c2ccc(C(F)(F)F)cc2)c(NC2CCCCCC2)n1)c1c(F)c(F)c(F)c(F)c1F`, the growth is 63.1% in assay [1]; 77.7% in assay [2]; 87.6% in assay [3]; 83.5% in assay [4]; 63.5% in [5]; 6.29% (active) in assay [6]. Besides, the growth was 38.4% in assay [7], 48.9% in assay [8], 74.3% in assay [9] and 59.2% in [10].
Regarding `O=C(O)c1cc(C(F)(F)F)cc(C(F)(F)F)c1`, the growth in [1] is 101%; in [2], 111%; in assay [3], 102%; in [4] it was 103%; in assay [5] it was 107%; in assay [6], 121%. The growth in [7] was 102%; in [8] it was 101%; in assay [9], 93.7%; in assay [10], 113%.
